High-throughput results from PubChem BioAssay.
The list is not random: actives were taken first. Their share in the collection is about 4.3%.
D3 ag: agonists of human D3 dopamine receptor; P35462; max activation, %; 410,000 tested, 0.58% active; D3R DiscoveRx beta-arrestin cells, luminescence, 90 min; in the data active = max activation above about 30%; note: 0% is about no effect
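Agonist mode: compounds and dopamine controls were applied to plated cells for 90 min at 37 degrees C after an overnight attachment at 1500 cells/well. Luminescent read-out followed 30 - 60 minutes at room temperature with DiscoveRx detection reagent.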
D3 antag: antagonists of human D3 dopamine receptor. P35462. D3R cells, DiscoveRx beta-arrestin luminescence, antagonist mode; hits give low values. max response, negative = inhibition, %. 360,000 tested, 2.5% active; in the data active = max response below about -50%; inconclusive = no clear call, values can overlap the other calls; note: % is set by controls: 0 for no effect and ±100 for the full control effect
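Cells expressing the human receptor were seeded at 1500 cells/well, incubated overnight at 37 degrees C in 5% CO2, then exposed to library compounds with dopamine controls for 90 minutes at 37 degrees C before luminescent detection.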
GLP-1R agonist: GLP-1 receptor (human) agonism; P43220; HEK293 GLP-1R CRE-luciferase, luminescence, 4-6 h; cells express a hypersensitive GLP-1R form; Potency, µM (doses to about 45.6 µM), for the others: top-dose activation, most hits filed as activators; 380,000 tested, 0.007% active; note: potency is the fitted concentration of half-maximal effect; % of control where 0% means no effect
Target sequence (P43220 whole entry, looked up): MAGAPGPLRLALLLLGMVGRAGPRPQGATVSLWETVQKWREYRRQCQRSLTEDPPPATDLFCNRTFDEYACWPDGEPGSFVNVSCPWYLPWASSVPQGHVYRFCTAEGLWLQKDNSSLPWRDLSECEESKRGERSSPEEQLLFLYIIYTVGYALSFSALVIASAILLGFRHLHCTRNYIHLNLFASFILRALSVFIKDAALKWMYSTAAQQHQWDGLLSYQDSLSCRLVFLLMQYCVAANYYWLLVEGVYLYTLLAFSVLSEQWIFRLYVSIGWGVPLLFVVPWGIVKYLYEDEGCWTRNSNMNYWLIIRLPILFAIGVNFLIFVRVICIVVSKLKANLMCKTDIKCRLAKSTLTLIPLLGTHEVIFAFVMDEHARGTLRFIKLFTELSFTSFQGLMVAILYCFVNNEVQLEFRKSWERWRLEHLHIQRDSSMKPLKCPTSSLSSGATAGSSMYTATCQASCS
GLP1R inv ag: inverse agonists of human GLP-1 receptor. 410,000 tested, 1.6% active. Potency, µM (doses to about 38.3 µM), for inactives: at the highest dose activity change, negative = inhibition, most hits filed as inhibitors. AID 624417. P43220. HEK293 GLP-1R CRE-luciferase, luminescence, 24 h; GLP-1R form is constitutively active; note: potency is the fitted concentration of half-maximal effect; % is set by controls: 0 for no effect and ±100 for the full control effect; nearly all actives have a fitted effect of over 55% in size
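HEK293 cells stably co-expressing a cAMP-responsive luciferase reporter and constitutively active GLP-1R were seeded, incubated 12 h, then exposed to compounds for 24 h at 37 C. Luminescence was read 12 min after detection reagent; inverse agonists lower signal.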
Active calls of the source: *; ? = inconclusive; nt = no result given; [ ] = dose if it differs, or a comment. Unless noted, calls come from the whole dose curve; as a rule, active = well fitted curve in the direction sought with a large enough effect; inconclusive = small, poorly fitted or top-dose-only effect, or another doubt; inactive = no such curve, though single readings can be large; an effect the other way counts as inactive or inconclusive.

SMILES | D3 ag | D3 antag | GLP-1R agonist | GLP1R inv ag
Cc1cc(C)cc(C(=O)NCCCc2ccccc2)c1 | 2 | 6 | -4% | 11µM*
CC(C)CC(=O)NC(=S)Nc1nc(-c2cccc3ccccc23)cs1 | -9 | -73* | 7% | ?
COCCNC(=O)c1cc(-c2cccnc2)nc2ccc(Br)cc12 | -5 | -2 | -7% | 2%
CN1CCC(OC(=O)c2cc3cc(Br)ccc3oc2=O)CC1 | -7 | 0 | 11% | -1%
CCOC(=O)c1c(NC(=O)CN2CCCc3ccccc32)sc(C)c1C | 6 | -10 | 0% | ?
CCN1CCN(c2nc(Nc3ccc(C)c(C)c3)nc(N)c2[N+](=O)[O-])CC1 | -39 | -83* | 20% | ?
CC(C)(C)OC(=O)NCCCCCNC(=O)c1nc[nH]c1C(=O)N1CCc2ccccc2C1 | 38* | 80 | 1% | -23%
O=C(C1=C[C@@H](c2ccc(C(F)(F)F)cc2)C[C@@H](OCc2ccc(CO)cc2)O1)N1CCN(Cc2ccc3c(c2)OCO3)CC1 | -9 | ? | -2% | -16%
O=C(N/N=C/c1c[nH]c2ccccc12)C1CC1(c1ccccc1)c1ccccc1 (centres undefined) | -4 | 8 | -30% | 4.5µM*
COC(=O)c1c(-c2ccc(C)cc2)csc1NC(=O)Cc1ccc(OC)c(OC)c1 | 32* | 93 | 10% | -9%
NC(=O)c1ccccc1NC(=O)CN1CCN(Cc2ccccc2)CC1 | -4 | -4 | 0% | -10%
O=C(OCc1ccccc1)N1CCC2CC1c1cc(N3CCOCC3)ccc12 (centres undefined) | 7 | 35 | 10% | ?
Cc1ccsc1CN(Cc1ccco1)c1cnc(S(C)(=O)=O)nc1C(=O)Nc1ccc(Cl)cc1 | -8 | nt | nt | ?
CC(C)OCCCNC(=O)CCN1C(=O)COc2ccccc21 | 2 | 5 | 19% | 0%
CC1=C/C(=C(\c2cc(C)c(O)c(Br)c2)c2ccccc2S(=O)(=O)O)C=C(Br)C1=O | -22 | -52* | -4% | ?
CCCN1CCN(CCCNC(=O)Cn2c(-c3cccs3)cc3cc(Cl)ccc32)CC1 | -11 | nt | nt | ?
Cc1c(C(=O)Nc2ccc(F)c(F)c2)oc2ccc(S(=O)(=O)N3CCC4(CC3)OCCO4)cc12 | 31* | nt | nt | 6%
C[C@@H]1O[C@@]2(CS1)CN1CCC2CC1 | nt | nt | -2% | nt
CN1CCc2c(n(CC(O)CNCc3ccccc3)c3ccccc23)C1=O (centres undefined) | 1 | ? | -4% | ?
O=c1cc(CO)oc(C(Nc2ccccn2)c2ccccc2F)c1O (centres undefined) | -5 | -51* | 4% | -20%
COc1cccc(NC(=O)C2(C)CCCN2C(=O)C(C)C)c1OC (centres undefined) | 75* | 7 | 2% | 14%
Clc1ccc(Cl)c(OCCCCN2CCCCC2)c1 | -18 | -106* | -3% | ?
CSc1ccc(OC2(C)CCN(Cc3ccccc3)C2)cc1 (centres undefined) | -10 | -73* | -5% | -22%
COc1ccc(CCNC(=O)CCCCn2c(=O)c3ccccc3n(Cc3cccc(C)c3)c2=O)cc1OC | -6 | nt | 0% | -15%
CCN(CC)CCOC(=O)c1cc(Cl)c(N)cc1OC | -70 | -58* | 0% | 2%
SMILES | D3 ag | D3 antag | GLP-1R agonist | GLP1R inv ag
CN(c1ccccc1C(=O)Nc1cccc(Cl)c1Cl)S(C)(=O)=O | -11 | -57* | -1% | 0%
O=C(/C=C/c1ccc([N+](=O)[O-])cc1)Nc1ncc([N+](=O)[O-])s1 | 1 | 14 | -14% | 13µM*
CCC(=O)c1ccc(N2CCN(C(=O)c3ccccc3F)CC2)c(F)c1 | 9 | 5 | 12% | 3%
C[C@@H](CSc1ccc(Br)cc1)CN1CC[C@H](NC(=O)OCc2ccccc2)CCC1=O | 18 | 12 | -6% | ?
CCc1nnc(N/N=C/c2cc(Br)c(O)cc2O)n1N | -2 | 6 | -7% | 1%
Cc1ccc(NC(=O)CSc2nc(=O)n(Cc3ccccn3)c3c2CCC3)cc1F | -3 | nt | nt | -14%
CC1CCN(S(=O)(=O)c2ccc(NC(=O)C3CCN(C(=O)c4ccco4)CC3)cc2)CC1 | -7 | 4 | 9% | 2.8µM*
COc1ccc(OC)c(NC(=O)c2ccc3c(c2)c(C)c(C)n3Cc2ccc(F)cc2)c1 | -18 | nt | nt | -20%
CCOC(=O)CCc1ccc(NC(=O)/C=C/c2ccc([N+](=O)[O-])o2)cc1 | -17 | 1 | 5% | ?
Cc1cccc(C)c1-n1ncc(C(=O)NC2CCCC2)c1C1CCN(C(=O)OC(C)(C)C)CC1 | 0 | nt | nt | 5%
Cc1ccc(S(=O)(=O)c2cnc(SCC(=O)Nc3cc(C)cc(C)c3)nc2N)cc1 | 7 | nt | 0% | -15%
CN(C(=O)CSc1nc2ccccc2n1Cc1cccc(C(F)(F)F)c1)c1ccccc1 | -20 | nt | nt | 10µM*
Cc1ccc(-c2nc3ccc(Cl)cn3c2CC(C)(C)C)cc1 | -11 | ? | -3% | 17%
COc1ccc2c(c1)c(CC(=O)Nc1ccccc1OC)c(C)n2C(=O)c1ccc(Cl)cc1 | -7 | -4 | 15% | 10µM*
COc1ccc(Oc2ccc(/C=C/C(=O)c3cccc(OC)c3)cc2[N+](=O)[O-])cc1 | -21 | -56* | 0% | 16%
O=C(CN1CCN(c2ccccn2)CC1)Nc1ccc(Cl)c(C(F)(F)F)c1 | 3 | -66* | 14% | 1%
Cc1ccc(C2c3[nH]c4ccccc4c3CCN2C(=O)c2ccccc2Br)cc1 (centres undefined) | -2 | nt | nt | ?
c1ccc(-c2cc(-c3cc(-c4ccccc4)on3)no2)cc1 | 5 | 14 | 5% | 30%
Cc1cc(C)nc(-n2nc(C)c3c2N(Cc2ccccc2F)C(=O)CC3c2ccc(Cl)cc2)n1 (centres undefined) | -13 | nt | nt | 7%
Cc1cc(/C=N/n2cnnc2)c(O)c([N+](=O)[O-])c1 | -20 | -63* | -6% | 3%
O=C(NS(=O)(=O)c1ccc2c(c1)OCCO2)c1ccccc1 | 2 | -85* | 2% | 6%
Cc1cc(Cl)ccc1NC(=O)CN1C(=O)C(=O)c2ccccc21 | -4 | nt | nt | -8%
COc1ccc(Cl)cc1Nc1nc(C)cc(=O)[nH]1 | -15 | -81* | -11% | ?
CCOC(=O)N1CCC(NC(=O)c2ccc3c(c2)N(Cc2ccc(Cl)cc2)C(=O)c2ccccc2S3=O)CC1 (centres undefined) | -6 | nt | -4% | -16%
Cc1ccccc1NC(=O)OCc1ccccc1 | 61* | 7 | 0% | ?
